Source: PubChem BioAssay
FLuc inh = firefly luciferase inhibition. P08659. purified firefly luciferase, luminescence, 8 min. Potency, µM (highest dose often 57.1 µM), for the others: at the highest dose activity change, negative = inhibition, most hits filed as inhibitors. 72,000 compounds, 2.2% hits; active means well fitted inhibition curve with a large enough effect; inconclusive means small, poorly fitted or top-dose-only effect; further: on the % scale 0 is the no-effect control and ±100 the full control effect; nearly all actives have a fitted effect of over 40% in size
Target sequence (P08659 whole entry, looked up): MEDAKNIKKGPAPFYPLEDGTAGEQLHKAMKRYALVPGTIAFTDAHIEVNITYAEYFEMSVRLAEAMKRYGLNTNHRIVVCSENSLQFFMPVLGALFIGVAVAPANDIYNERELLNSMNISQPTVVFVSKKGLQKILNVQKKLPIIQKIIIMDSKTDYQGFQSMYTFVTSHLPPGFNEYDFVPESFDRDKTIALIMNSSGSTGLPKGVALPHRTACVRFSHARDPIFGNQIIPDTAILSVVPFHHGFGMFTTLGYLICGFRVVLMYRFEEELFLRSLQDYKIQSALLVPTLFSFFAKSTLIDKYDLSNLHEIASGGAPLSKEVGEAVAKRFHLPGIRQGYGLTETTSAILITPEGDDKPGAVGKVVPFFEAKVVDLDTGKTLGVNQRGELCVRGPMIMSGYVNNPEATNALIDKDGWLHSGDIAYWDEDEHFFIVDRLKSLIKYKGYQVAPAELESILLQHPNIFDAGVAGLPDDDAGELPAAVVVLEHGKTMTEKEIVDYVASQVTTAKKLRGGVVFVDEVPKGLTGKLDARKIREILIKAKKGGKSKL
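Inhibition of light generation by firefly luciferase from ATP and luciferin was profiled with concentration-response curves per sample, ATP held at 10 uM within the enzyme's linear range. Plates were read by luminescence after an 8-minute ambient incubation.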
Bst PK mod = alters activity of Bacillus stearothermophilus pyruvate kinase | purified pyruvate kinase, luminescence ATP production; ribose 5-phosphate activator present at AC10 | 51,000 compounds, 1.2% hits | AID 361 | Potency, µM; in the data active means potency below about 11 µM; inconclusive means mostly about 12 µM to 25 µM;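 the screen sought inhibitors and activators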;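 further: scaled between full activation by ribose 5 phosphate and full inhibition by luteolin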
GBA mod = alters purified human glucocerebrosidase activity; P04062; purified enzyme, resorufin glucoside fluorescence (screen aimed at inhibitors), 20 min; Potency, µM; 48,000 compounds, 1.1% hits; AID 360; in the data active means potency below about 15 µM; inconclusive means mostly about 16 µM to 33 µM;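 further: the screen sought inhibitors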
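Normal human glucocerebrosidase (0.2 nM final) was assayed with resorufin β-D-glucopyranoside (30 uM final) in 50mM citric acid/KH2PO4, 10mM sodium taurocholate, 0.01% tween-20, pH 5.9. Compounds were titrated; fluorescence (Ex 548, Em 600) read after 20 min at RT.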
* = called active by the depositor; [ ] = remark or other dose. Rows were chosen to be rich in hits. Some 3.4% of all compounds tested hit in one or more screens of this group. Potency means the concentration at half of the fitted maximal effect.

What do the screens show for `CC(C)c1ccc(NC(=O)C2CCN(S(C)(=O)=O)CC2)cc1`?
FLuc inh: -8%; Bst PK mod: >57; GBA mod: 12*

Results for C[N+](C)(C)CCN[N@@+]1(C)CCCc2ccccc21 ?
FLuc inh: 2%[11.4 µM]

How did O=C(c1n[nH]c2ccccc12)N1CCN(S(=O)(=O)c2ccc3ccccc3c2)CC1 do in these assays?
FLuc inh: -2%; Bst PK mod: 9.2*

What do the screens show for `O=C(COc1ccccc1O)Nc1ccc(Cl)cc1`?
FLuc inh: -3%; Bst PK mod: 11*; GBA mod: >77

Results for COc1ccc(-c2cc(C(=O)N3CCCCC3)no2)cc1OC ?
FLuc inh: -15%; Bst PK mod: inactive; GBA mod: >77

Results for Cc1ccc(-c2cc(C(=O)N3CCOCC3)c3ccccc3n2)cc1 ?
FLuc inh: 13µM*; Bst PK mod: inactive; GBA mod: >77

Results for N#Cc1nc(-c2ccc(OCc3ccccc3)cc2)oc1N1CCC(C(N)=O)CC1 ?
FLuc inh: 2%; Bst PK mod: 4.9*; GBA mod: >77

Results for Cc1cc(C(=O)Nc2sc3c(c2C#N)CCC(C)C3)no1 (configuration not stated) ?
FLuc inh: -2%; Bst PK mod: >57; GBA mod: >77

How did Oc1ccc(-c2csc(NCc3ccco3)n2)cc1 do in these assays?
FLuc inh: 25µM*; Bst PK mod: inactive; GBA mod: inactive

How did CC(C)C(=O)Nc1cccc(NC(=O)c2cc3ccccc3o2)c1 do in these assays?
FLuc inh: 13µM*; Bst PK mod: inactive; GBA mod: >77

What do the screens show for `O=C(O)C[C@H](NC(=O)CP(=O)(O)O)C(=O)O.[NH-][C@@H]1CCCC[C@@H]1[NH-].[Pt]`?
FLuc inh: -2%[11.4 µM]

How did O=C(COc1ccc(Cl)cc1Cl)NCc1ccncc1 do in these assays?
FLuc inh: -7%

What do the screens show for `O=c1cc(-c2ccccc2)[nH]n1-c1nc2ccccc2s1`?
FLuc inh: -11%; Bst PK mod: >57; GBA mod: >77

Results for COc1cccc(Nc2ncc3nc(CCc4ccccc4)c(=O)n(C)c3n2)c1 ?
FLuc inh: 1%[11.4 µM]

How did COc1cccc(NC(=O)COC(=O)c2ccco2)c1 do in these assays?
FLuc inh: -47%; Bst PK mod: >57; GBA mod: >77

How did O=C1C2C3C=CC(C3)C2C(=O)N1CNc1ccc(O)cc1 (configuration not stated) do in these assays?
FLuc inh: -10%; Bst PK mod: inactive; GBA mod: 12*

What do the screens show for `CS(=O)(=O)c1sc2nc(-c3cccs3)cc(-c3ccccc3)c2c1N`?
FLuc inh: -1%; Bst PK mod: >57; GBA mod: >77

What do the screens show for `COC(=O)c1sccc1NC(=O)c1c(C)noc1C`?
FLuc inh: 2%; Bst PK mod: >57; GBA mod: 12*

What do the screens show for `N#Cc1cnc(Nc2nc3ccccc3o2)nc1-c1ccccc1`?
FLuc inh: 2%; Bst PK mod: >57; GBA mod: >77

How did CCOc1ccc(N2CCCn3c2nc2c3c(=O)n(CCc3ccccc3)c(=O)n2C)cc1 do in these assays?
FLuc inh: 2%; Bst PK mod: >57; GBA mod: >77

What do the screens show for `CC(C)(C)NC(=O)c1ccc2nccnc2c1`?
FLuc inh: 0%; Bst PK mod: inactive; GBA mod: >77

What do the screens show for `Cc1ccc(-c2csc3nc(=O)c(C)nn23)cc1`?
FLuc inh: 3%; Bst PK mod: >57; GBA mod: >77

How did c1ccc(-c2nnc3sc(-c4ccncc4)nn23)cc1 do in these assays?
FLuc inh: 1%; GBA mod: >77

What do the screens show for `COCCn1c(=O)cnc2cnc(N3CCNCC3)nc21`?
FLuc inh: 1%[11.4 µM]

Results for CC(C)(C)c1ccc(OCc2nc(-c3ccccn3)no2)c(Br)c1 ?
FLuc inh: inconclusive; GBA mod: >77

Results for Cc1c(C(=O)N2CCOCC2)sc2nc(-c3ccccc3)cn12 ?
FLuc inh: -24%; GBA mod: >77

What do the screens show for `CC(C)(C)n1ncc2c(=O)n(CC(=O)c3ccc(Cl)cc3)cnc21`?
FLuc inh: 20µM*; GBA mod: >77

How did O=C(c1cc(C(F)(F)F)cc(C(F)(F)F)c1)N1CCC2(CC1)CN(c1ncccn1)C2 do in these assays?
FLuc inh: 2%[11.4 µM]

Results for COCc1nnc(NC(=O)c2cccs2)s1 ?
FLuc inh: -3%; Bst PK mod: >57; GBA mod: inconclusive

What do the screens show for `C[C@@H](c1ccccc1)N1C(=O)[C@H]2[C@@H]3[C@H](O)[C@H](O)CC(=O)[C@H]3CC[C@H]2C1=O`?
FLuc inh: 0%[11.4 µM]

Results for COc1ccc(-n2c(=O)c(CCc3ccccc3)nc3cnc(N(C)C)nc32)cc1 ?
FLuc inh: 2%[11.4 µM]

How did CC1CCCC(C)N1C(=O)c1cc(-c2ccc(Cl)c(Cl)c2)on1 (configuration not stated) do in these assays?
FLuc inh: -11%; Bst PK mod: 7.7*; GBA mod: >77

Results for COc1ccc(Nc2cc(C(=O)NCCCN3CCN(C)CC3)c3ccccc3n2)c(OC)c1 ?
FLuc inh: -20%; GBA mod: >77

Results for CN1CCN(c2ncc3nc(-c4ccccc4)c(=O)n(C)c3n2)CC1 ?
FLuc inh: -1%[11.4 µM]

How did COc1ccc(-c2noc(-c3ccccc3Cl)n2)cc1OC do in these assays?
FLuc inh: 16µM*; Bst PK mod: inactive

How did O=c1oc2ccccc2cc1-c1nc2ccccc2o1 do in these assays?
FLuc inh: 16µM*; Bst PK mod: inconclusive; GBA mod: >77

How did Cc1ccc2nc(-c3ccccn3)cc(C(=O)N3CCN(c4ncccn4)CC3)c2c1 do in these assays?
FLuc inh: 5%; Bst PK mod: >57; GBA mod: >77

What do the screens show for `COC(=O)c1sccc1NC(=O)c1cc(C)on1`?
FLuc inh: 3%; Bst PK mod: >57; GBA mod: >77

How did CC(C)[C@@H](OCc1ccccc1)[C@H](C)/C=N\OC[C@@H](O)[C@@H]1O[C@@H]2OC(C)(C)O[C@@H]2[C@H]1O do in these assays?
FLuc inh: -2%[11.4 µM]

What do the screens show for `COc1ccc(NC(=O)c2cc3ccccc3o2)cc1`?
FLuc inh: 6.3µM*

Results for O=C1C=C[C@@H](O)[C@H]2[C@@H]3C(=O)N(C[C@@H]4CCCO4)C(=O)[C@@H]3CC[C@H]12 ?
FLuc inh: 1%[11.4 µM]

Results for Cc1cc(O)c(C(C)C)cc1CN1CCCCC1 ?
FLuc inh: 1%[11.4 µM]

How did Cc1ccc(S(=O)(=O)N[C@H]2COC(=O)C/C=C\[C@@H](C)COC(=O)C/C=C\[C@@H]2C)cc1 do in these assays?
FLuc inh: -1%[11.4 µM]

What do the screens show for `COc1ccc(C(=O)NCCc2nnc(SCc3nc4ccccc4c(=O)[nH]3)n2C)cc1`?
FLuc inh: 0%; Bst PK mod: >57; GBA mod: >77

Results for CC(C)C(=O)Cc1ccc2ccccc2n1 ?
FLuc inh: 1%[11.4 µM]

Results for Brc1cnc(N2CCCC2)nc1N1CCOCC1 ?
FLuc inh: 1%; Bst PK mod: >57; GBA mod: 15*

How did Cc1c(N=Cc2nc3ccccc3n2C)c(=O)n(-c2ccccc2)n1C do in these assays?
FLuc inh: 4µM*
